Assay results reported in PubChem BioAssay AID1347383 (Zoeller Lab, School of Medicine, Boston University, 2020).
Calls of active or inactive are those of the source.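 The calls were made as follows: active = cell survival after UV exposure 2 SD above solvent-only control wells at 10 µM, confirmed on one or two repeats; inactive = the rest.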

assay: cell survival after pyrene fatty acid photosensitization – ZR-82 cells, Analyticon library, screen 2, phospholipid biosynthesis inhibitor project, primary screen (AID 1347383); conditions: ZR-82 CHO cells, pyrene-fatty acid UV killing, CellTiter Blue; at 10 µM; peroxisome-deficient CHO-K1 variant; with DGAT-1, DGAT-2 and ACAT inhibitors;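 also: survival reflects blocked phospholipid synthesis cutting uptake of the phototoxic fatty acid; compound and fatty acid exposure 3 h then viability read next day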

SMILES	outcome
Cc1c(O)c2c(oc1=O)C(C)(O)C(C)OC2 (stereo not given)	inactive
COc1cc(O)cc2c1C(=O)CC(c1ccc(O)cc1)O2 (stereo not given)	inactive
C=C(C)[C@@H]1CC[C@]2(COC(C)=O)CC[C@]3(C)[C@H](CC[C@@H]4[C@@]5(C)CC[C@H](OC(C)=O)C(C)(C)[C@@H]5CC[C@]43C)[C@@H]12	inactive
CC1=C2C[C@]3(C)C(=O)C[C@@H](C(C)C)[C@H]3C/C=C(/C)[C@@H]2CC1=O	inactive
CCC(C)C(=O)O[C@H]1CCC=C2C=C[C@H](C)[C@H](CC[C@@H](O)C[C@@H](O)CC(=O)O)[C@H]21 (stereo not given in full)	inactive
COc1cc(CC2COC(=O)C2(O)Cc2ccc(O)c(OC)c2)ccc1O (stereo not given)	inactive
O=C1CC2OC(C(O)c3ccccc3)C(O1)C2O (stereo not given)	inactive
CCC(C)C1NC(=O)C2CCCN2C1=O (stereo not given)	inactive
O=c1c(O)c(-c2c(O)cccc2O)oc2cc(O)cc(O)c12	inactive
CCCCCCCCC(=O)/C=C/C=C/C(=O)CCCC(=O)O	inactive
CC[C@H]1C(=O)CC2C3CCC4C[C@@H](O)[C@]5(O)C[C@]4(CO5)C3CC[C@@]21C (stereo not given in full)	inactive
COC1=CC(=O)CC(C)C12Oc1cc(OC)cc(O)c1C2=O (stereo not given)	inactive
C/C=C(/C)C(=O)Oc1c(OC)c(OC)cc2c1-c1c(cc(OC)c(OC)c1OC)C[C@](C)(O)[C@@H](C)C2	inactive
COC(=O)c1ccccc1O[C@@H]1O[C@H](CO)[C@@H](O)[C@H](O)[C@H]1O[C@@H]1O[C@@H](C)[C@H](O)[C@@H](O)[C@H]1O	inactive
COc1cc(CNC(=O)CCCCCCC(C)C)ccc1O	inactive
O=c1c(O)c(-c2ccccc2)oc2cc(O)cc(O)c12	inactive
COc1cc(/C=C/c2ccc(O)cc2)cc(OC)c1	inactive
CCC(C)(O)C(O)C(=O)OCC1CC[N+]2([O-])CCCC12 (stereo not given)	inactive
C[C@@H]1CCC2C(C)(C)[C@H](O)CC[C@]2(C)[C@@]12Cc1c(O)cc3c(c1O2)CNC3=O (stereo not given in full)	inactive
COc1c(C(=O)CC(=O)c2ccccc2)ccc2occc12	inactive

SMILES	outcome
COc1cc2c(cc1O)C(=O)CC1C(C)(C)C(=O)CCC21C (stereo not given)	inactive
CCC(C)CC(C)/C=C/CCC(O)C(Cc1ccc(O)cc1)NC (stereo not given)	inactive
COc1cc(OC)c(C(O)C(C)O)cc1OC (stereo not given)	inactive
COC1OC(OC)C(O)(CC/C=C(\C)CC/C=C(\C)C(=O)O)C1O (stereo not given)	inactive
Cc1c(O)cc(C(C)C)c(O)c1-c1c(C)c(O)cc(C(C)C)c1O	inactive
O=c1ccc2nccc3c4ccccc4n1c23	inactive
CCCC/C=C\CCCCCCCc1cc(=O)c2ccccc2n1C	inactive
COc1cc(OC2O[C@H](CO)[C@@H](O)[C@H](O)[C@H]2O)c2c(=O)c(-c3ccc(O)cc3)coc2c1 (stereo not given in full)	inactive
C/C=C(/C)C(=O)O[C@@H]1C[C@@H](OC(=O)CC(C)C)C2(C)C3C(=O)C=C(C)C2C3C1(C)C (stereo not given in full)	inactive
CCC(C)C(=O)Oc1cc(C)ccc1C1(COC(=O)C(C)C)CO1 (stereo not given)	inactive
COc1cc(/C=C/c2cc(O)cc(O)c2)ccc1O	inactive
COc1ccc2cc3[n+](cc2c1OC)CCc1cc2c(cc1-3)OCO2	inactive
CC(C)(O)C1OC1C1=CC(=O)C2(C)OC2C1O (stereo not given)	inactive
Oc1cc(O)c2c(c1)O[C@H](c1ccc(O)c(O)c1)[C@@H](O)C2	inactive
C/C(=C\C(=O)C(C)C1CCC2C3=C(CCC21C)C1(C)CCC(O)C(C)(C)C1(O)CC3)C(C)(C)O (stereo not given)	inactive
CC/C=C/CC1=C(CCCCCCCC(=O)O)CCC1=O	inactive
Cc1cc(O)c2c(c1)C(=O)c1cccc(O)c1C2=O	inactive
C=C1C(=O)O[C@@H]2/C=C(\C)CC/C=C(\C(=O)O)C[C@@H](OC(=O)/C(C)=C/C)C12 (stereo not given in full)	inactive
CCCCCC1=C(CO)C(O)C(O)CC1=O (stereo not given)	inactive
COc1ccc(C(O)CNC(=O)/C=C/c2ccccc2)cc1 (stereo not given)	inactive
